Active and inactive are the calls of the source. The calls were made as follows: active = hit-call score of the fitted dose curve at least 0.9, where 1 is the maximum; inactive = score below 0.9.
Tests used:
[1] = biological target: Bile acid receptor (Homo sapiens) (UniProt Q96RI1); test: ATG_IR1_CIS: Attagene CIS-FACTORIAL HepG2 Assay for human Nuclear Receptor Subfamily 1 Group H Member 4 (NR1H4), IR1 submotif (AID 2282946); conditions: IR1 reporter transcription, actives raise or lower the signal
Chain of Bile acid receptor (Homo sapiens) (Q96RI1 whole entry, looked up): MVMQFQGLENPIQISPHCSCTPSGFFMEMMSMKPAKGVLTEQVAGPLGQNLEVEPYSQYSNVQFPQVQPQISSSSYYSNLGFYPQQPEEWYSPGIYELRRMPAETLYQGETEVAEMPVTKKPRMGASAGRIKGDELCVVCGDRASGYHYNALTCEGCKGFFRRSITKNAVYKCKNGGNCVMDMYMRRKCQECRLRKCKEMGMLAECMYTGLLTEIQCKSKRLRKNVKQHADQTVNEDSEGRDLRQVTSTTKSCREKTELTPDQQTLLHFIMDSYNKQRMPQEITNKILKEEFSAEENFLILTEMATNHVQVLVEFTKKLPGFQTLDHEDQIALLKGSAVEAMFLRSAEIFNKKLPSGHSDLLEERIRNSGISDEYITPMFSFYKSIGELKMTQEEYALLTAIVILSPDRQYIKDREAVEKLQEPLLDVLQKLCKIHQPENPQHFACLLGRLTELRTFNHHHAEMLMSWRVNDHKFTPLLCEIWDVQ
Procedure, shortened: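 Fluorescence of capillary-separated, HpaI-digested RT-PCR reporter products gave IR1-element mRNA induction in HepG2 cells 24 h after dosing. Endogenous transcription factors drove the cis-regulated reporters; activity was fitted bidirectionally against DMSO.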

[2] = ATG_ISRE_CIS: Attagene CIS-FACTORIAL HepG2 Assay for human Interferon Regulatory Factor 1 (IRF1) binding to an Interferon-Stimulated Response Element (ISRE) (AID 2282948); conditions: HepG2 ISRE cis-reporter (Attagene), mRNA transcription readout; actives raise or lower the signal
Procedure, shortened: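 Uses HepG2 liver cells transfected with cis-regulated reporters and measures mRNA 24 h post-dosing through RT-PCR, primer-extension labelling and capillary electrophoresis, with DMSO as negative control.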

[3] = ATG_M_32_CIS: Attagene CIS-FACTORIAL HepG2 Assay for M32 Transcription Factor (Internal Marker) (AID 2282949); conditions: HepG2 Attagene cis-factorial M32 reporter, mRNA; actives raise or lower the signal;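 also: background control marker of the multiplexed CIS panel rather than a real target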
Procedure, shortened: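 HepG2 transfectants (cis-regulated reporter transcription units) dosed 24 h. Reporter mRNA by RT-PCR plus CE, analysed as gain or loss relative to DMSO.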

[4] = ATG_M_06_CIS: Attagene CIS-FACTORIAL HepG2 Assay for M06 Transcription Factor (Internal Marker) (AID 2282950); conditions: HepG2 Attagene CIS-FACTORIAL M06 internal marker reporter; actives raise or lower the signal
Procedure, shortened: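 Cells (HepG2, transiently carrying cis-driven reporter units) receive chemical for 24 h before RNA isolation. Reporter cDNA is PCR-amplified, FAM-labelled by primer extension, HpaI-digested and sized on a capillary analyser.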

[5] = biological target: Hypoxia-inducible factor 1-alpha (Homo sapiens) (UniProt Q16665); test: ATG_HIF1a_CIS: Attagene CIS-FACTORIAL HepG2 Assay for human Hypoxia Inducible Factor 1 (HIF1A) (AID 2282951); conditions: HepG2 Attagene cis-factorial HIF1a reporter transcription; actives raise or lower the signal
Chain of Hypoxia-inducible factor 1-alpha (Homo sapiens) (Q16665 whole entry, looked up): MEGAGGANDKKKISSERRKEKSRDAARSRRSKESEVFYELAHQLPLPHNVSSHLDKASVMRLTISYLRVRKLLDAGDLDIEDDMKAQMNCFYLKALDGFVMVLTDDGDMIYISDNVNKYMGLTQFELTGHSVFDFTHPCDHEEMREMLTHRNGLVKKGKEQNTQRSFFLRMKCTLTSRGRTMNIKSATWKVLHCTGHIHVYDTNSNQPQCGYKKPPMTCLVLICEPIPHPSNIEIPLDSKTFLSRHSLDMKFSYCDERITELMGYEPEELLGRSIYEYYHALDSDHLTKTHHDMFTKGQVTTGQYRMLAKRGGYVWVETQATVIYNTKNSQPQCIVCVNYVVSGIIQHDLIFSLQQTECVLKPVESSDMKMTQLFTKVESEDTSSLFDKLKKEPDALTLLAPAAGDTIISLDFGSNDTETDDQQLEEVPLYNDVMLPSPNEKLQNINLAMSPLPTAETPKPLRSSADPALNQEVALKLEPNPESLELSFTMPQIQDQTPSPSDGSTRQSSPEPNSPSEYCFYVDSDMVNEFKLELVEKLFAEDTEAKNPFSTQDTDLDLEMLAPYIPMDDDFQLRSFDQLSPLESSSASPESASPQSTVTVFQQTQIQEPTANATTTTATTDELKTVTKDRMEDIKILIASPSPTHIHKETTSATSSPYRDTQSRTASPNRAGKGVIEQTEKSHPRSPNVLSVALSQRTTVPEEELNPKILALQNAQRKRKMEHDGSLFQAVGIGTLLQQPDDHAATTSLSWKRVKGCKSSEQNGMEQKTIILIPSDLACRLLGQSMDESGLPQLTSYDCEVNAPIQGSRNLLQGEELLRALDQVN
Procedure, shortened: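 HepG2, transient cis-reporter library, 24 h dosing. RNA → RT (oligo dT) → PCR → 6-FAM primer extension → HpaI → CE. Bidirectional curve fit vs DMSO.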

[6] = biological target: Hepatocyte nuclear factor 6 (Homo sapiens) (UniProt Q9UBC0); test: ATG_HNF6_CIS: Attagene CIS-FACTORIAL HepG2 Assay for human Hepatocyte Nuclear Factor 6 (HNF6) (AID 2282952); conditions: HepG2 Attagene cis-factorial HNF6 reporter transcription; actives raise or lower the signal
Chain of Hepatocyte nuclear factor 6 (Homo sapiens) (Q9UBC0 whole entry, looked up, the tested form may be a part): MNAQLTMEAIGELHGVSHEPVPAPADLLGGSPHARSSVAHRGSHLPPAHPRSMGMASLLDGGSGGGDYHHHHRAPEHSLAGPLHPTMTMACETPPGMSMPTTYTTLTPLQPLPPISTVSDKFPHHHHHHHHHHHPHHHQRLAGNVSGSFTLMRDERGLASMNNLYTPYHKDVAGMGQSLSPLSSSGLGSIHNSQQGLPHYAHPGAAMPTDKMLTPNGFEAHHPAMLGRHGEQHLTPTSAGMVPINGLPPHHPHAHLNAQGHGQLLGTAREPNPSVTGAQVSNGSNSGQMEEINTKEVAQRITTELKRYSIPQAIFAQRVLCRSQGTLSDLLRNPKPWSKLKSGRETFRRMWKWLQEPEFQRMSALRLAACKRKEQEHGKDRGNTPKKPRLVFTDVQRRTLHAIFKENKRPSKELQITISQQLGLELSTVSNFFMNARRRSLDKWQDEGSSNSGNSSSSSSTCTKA
Procedure, shortened: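 Using cis-element reporters in HepG2 liver cells, the assay tracks endogenous factor-driven transcription 24 h post-dosing. Signal comes from 6-FAM-labelled, HpaI-digested RT-PCR fragments, with gain or loss scored against DMSO.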

[7] = biological target: Heat shock factor protein 1 (Homo sapiens) (UniProt Q00613); test: ATG_HSE_CIS: Attagene CIS-FACTORIAL HepG2 Assay for human Heat Shock Transcription Factor 1 (HSE) (AID 2282953); conditions: HepG2 HSE cis-reporter, Attagene RNA transcription; actives raise or lower the signal
Chain of Heat shock factor protein 1 (Homo sapiens) (Q00613 whole entry, looked up): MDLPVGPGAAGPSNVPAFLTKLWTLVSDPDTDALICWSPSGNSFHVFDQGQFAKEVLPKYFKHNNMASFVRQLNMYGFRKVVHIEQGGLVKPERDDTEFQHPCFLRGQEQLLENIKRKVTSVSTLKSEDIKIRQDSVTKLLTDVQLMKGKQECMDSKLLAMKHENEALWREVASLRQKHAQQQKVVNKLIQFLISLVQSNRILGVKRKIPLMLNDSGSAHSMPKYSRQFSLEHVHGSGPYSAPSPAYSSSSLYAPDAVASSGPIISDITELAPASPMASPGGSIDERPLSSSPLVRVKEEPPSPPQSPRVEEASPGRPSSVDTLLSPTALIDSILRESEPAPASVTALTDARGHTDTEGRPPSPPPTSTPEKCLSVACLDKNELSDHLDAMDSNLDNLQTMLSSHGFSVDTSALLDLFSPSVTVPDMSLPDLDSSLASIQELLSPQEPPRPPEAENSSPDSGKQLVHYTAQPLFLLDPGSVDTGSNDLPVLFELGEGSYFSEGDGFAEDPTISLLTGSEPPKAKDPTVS
Procedure, shortened: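 Liver-derived HepG2 cells carry transiently introduced multiple reporter units governed by cis promoters. Reporter RNA measured 24 h post-dose through reverse transcription, PCR amplification, fluorescent labelling and capillary electrophoresis, normalised to DMSO.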

[8] = ATG_MRE_CIS: Attagene CIS-FACTORIAL HepG2 Assay for human Metal Responsive Element (MRE) (AID 2282954); conditions: HepG2 MRE cis-reporter transcription, Attagene multiplex; actives raise or lower the signal
Procedure, shortened: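 Measured here is mRNA induction from an MRE cis-element reporter in HepG2 after 24 h, quantified by fluorescence of labelled RT-PCR products on capillary electrophoresis; gain- and loss-of-signal fits use DMSO as baseline.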

[9] = ATG_PBREM_CIS: Attagene CIS-FACTORIAL HepG2 Assay for human Phenobarbital-responsive Enhancer Module (PBREM) (AID 2282955); conditions: HepG2 PBREM cis-reporter, Attagene multiplexed transcription; actives raise or lower the signal
Procedure, shortened: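 HepG2, transient MRTU transfection, 24 h dosing; RNA → oligo(dT) RT → PCR → 6-FAM extension → HpaI → CE. Bidirectional fit vs DMSO.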

[10] = biological target: Paired box protein Pax-6 (Homo sapiens) (UniProt P26367); test: ATG_Pax6_CIS: Attagene CIS-FACTORIAL HepG2 Assay for human Paired Box 6 (PAX6) (AID 2282956); conditions: HepG2 CIS-FACTORIAL PAX6 reporter transcription, RNA readout; actives raise or lower the signal
Chain of Paired box protein Pax-6 (Homo sapiens) (P26367 whole entry, looked up): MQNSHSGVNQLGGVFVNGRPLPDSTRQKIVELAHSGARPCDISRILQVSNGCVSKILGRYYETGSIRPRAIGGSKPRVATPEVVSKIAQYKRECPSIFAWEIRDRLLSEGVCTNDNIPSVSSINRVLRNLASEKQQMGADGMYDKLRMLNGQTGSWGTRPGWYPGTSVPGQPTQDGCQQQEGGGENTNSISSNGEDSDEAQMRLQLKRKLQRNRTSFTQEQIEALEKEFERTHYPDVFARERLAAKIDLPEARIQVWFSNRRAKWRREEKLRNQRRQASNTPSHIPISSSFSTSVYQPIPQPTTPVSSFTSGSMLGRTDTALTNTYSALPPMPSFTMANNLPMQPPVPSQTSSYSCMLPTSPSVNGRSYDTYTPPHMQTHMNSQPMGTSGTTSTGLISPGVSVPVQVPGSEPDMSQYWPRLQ
Procedure, shortened: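 DMSO-referenced bidirectional fits of reporter mRNA fluorescence; HepG2 with transient cis-promoter MRTUs, 24 h post-dose, RT-PCR plus capillary electrophoresis detection.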

[11] = ATG_PXRE_CIS: Attagene CIS-FACTORIAL HepG2 Assay for human Pregnane X Receptor Element (PXRE) (AID 2282957); conditions: HepG2 Attagene CIS-FACTORIAL PXRE reporter, mRNA; actives raise or lower the signal
Procedure, shortened: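 Using HepG2 transfected with multiple reporter transcription units, endogenous factor-driven transcription was scored as reporter mRNA after 24 h exposure.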

[12] = ATG_PPRE_CIS: Attagene CIS-FACTORIAL HepG2 Assay for human Peroxisome Proliferator-activated Response Element (PPRE) (AID 2282958); conditions: HepG2 PPRE cis-element reporter, Attagene transcription factor profiling; actives raise or lower the signal
Procedure, shortened: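 Transcript-level reporter induction in transfected HepG2 cells after 24 h chemical exposure, quantified by fluorescence from RT-PCR products separated by capillary electrophoresis.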

[13] = ATG_RORE_CIS: Attagene CIS-FACTORIAL HepG2 Assay for human RAR-related Orphan Receptor Element (RORE) (AID 2282959); conditions: HepG2 Attagene cis-factorial RORE reporter, mRNA; actives raise or lower the signal
Procedure, shortened: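 Multiplexed reporter assay measuring mRNA induction from a cis promoter element in transiently transfected HepG2 cells after 24 h treatment. Detection via RT-PCR and capillary electrophoresis fluorescence; DMSO serves as baseline.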

[14] = ATG_Sox_CIS: Attagene CIS-FACTORIAL HepG2 Assay for human SRY-box transcription factor (SOX) (AID 2282960); conditions: HepG2 Attagene cis-factorial SOX reporter, mRNA; actives raise or lower the signal
Procedure, shortened: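 Cells were transfected with reporter constructs under cis-regulatory promoters, then exposed to chemicals for 24 h. Reporter transcripts were quantified by fluorescence after RT-PCR and capillary electrophoresis; activity was fitted in both directions against DMSO.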

[15] = biological target: Transcription factor Sp1 (Homo sapiens) (UniProt P08047); test: ATG_Sp1_CIS: Attagene CIS-FACTORIAL HepG2 Assay for human Specificity Protein 1 (Sp1) (AID 2282961); conditions: HepG2 Sp1 cis-reporter transcription, actives raise or lower the signal
Chain of Transcription factor Sp1 (Homo sapiens) (P08047 whole entry, looked up): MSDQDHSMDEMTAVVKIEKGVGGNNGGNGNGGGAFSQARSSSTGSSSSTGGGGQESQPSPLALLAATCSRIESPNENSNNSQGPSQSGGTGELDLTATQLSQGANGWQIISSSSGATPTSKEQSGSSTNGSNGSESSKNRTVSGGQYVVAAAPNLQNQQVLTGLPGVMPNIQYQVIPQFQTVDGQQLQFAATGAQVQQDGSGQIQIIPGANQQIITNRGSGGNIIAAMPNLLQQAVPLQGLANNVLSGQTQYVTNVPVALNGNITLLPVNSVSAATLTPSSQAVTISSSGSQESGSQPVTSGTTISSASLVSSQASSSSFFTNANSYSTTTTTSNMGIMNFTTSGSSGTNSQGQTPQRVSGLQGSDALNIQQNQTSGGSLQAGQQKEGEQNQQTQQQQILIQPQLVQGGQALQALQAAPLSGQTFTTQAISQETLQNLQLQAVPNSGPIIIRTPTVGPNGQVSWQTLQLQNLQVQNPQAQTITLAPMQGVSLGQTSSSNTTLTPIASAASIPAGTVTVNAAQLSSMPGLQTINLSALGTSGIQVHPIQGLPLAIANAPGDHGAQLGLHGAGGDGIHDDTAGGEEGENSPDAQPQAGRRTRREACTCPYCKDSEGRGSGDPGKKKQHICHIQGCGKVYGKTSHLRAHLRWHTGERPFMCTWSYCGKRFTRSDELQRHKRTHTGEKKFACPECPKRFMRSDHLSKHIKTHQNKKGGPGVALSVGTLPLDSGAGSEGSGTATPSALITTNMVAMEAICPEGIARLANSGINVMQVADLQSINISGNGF
Procedure, shortened: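 Measures mRNA induction of an Sp1-linked reporter in HepG2 cells 24 h post-dosing. Multiplexed reporters read by RT-PCR and capillary electrophoresis; DMSO serves as negative control and baseline.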

[16] = ATG_SREBP_CIS: Attagene CIS-FACTORIAL HepG2 Assay for human Sterol Regulatory Element Binding (SREBP) (AID 2282962); conditions: HepG2 Attagene cis-factorial SREBP reporter, mRNA; actives raise or lower the signal
Procedure, shortened: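 In this cis-format assay, HepG2 liver cells express reporters controlled by promoter elements responsive to native transcription factors. Exposure lasts 24 h; reporter mRNA fluorescence from capillary electrophoresis gives the signal, fitted bidirectionally against DMSO.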

[17] = biological target: Signal transducer and activator of transcription 3 (Homo sapiens) (UniProt P40763); test: ATG_STAT3_CIS: Attagene CIS-FACTORIAL HepG2 Assay for human Signal Transducer and Activator of Transcription 3 (STAT3) (AID 2282963); conditions: HepG2, Attagene cis-factorial STAT3 reporter transcription; actives raise or lower the signal
Chain of Signal transducer and activator of transcription 3 (Homo sapiens) (P40763 whole entry, looked up, the tested form may be a part): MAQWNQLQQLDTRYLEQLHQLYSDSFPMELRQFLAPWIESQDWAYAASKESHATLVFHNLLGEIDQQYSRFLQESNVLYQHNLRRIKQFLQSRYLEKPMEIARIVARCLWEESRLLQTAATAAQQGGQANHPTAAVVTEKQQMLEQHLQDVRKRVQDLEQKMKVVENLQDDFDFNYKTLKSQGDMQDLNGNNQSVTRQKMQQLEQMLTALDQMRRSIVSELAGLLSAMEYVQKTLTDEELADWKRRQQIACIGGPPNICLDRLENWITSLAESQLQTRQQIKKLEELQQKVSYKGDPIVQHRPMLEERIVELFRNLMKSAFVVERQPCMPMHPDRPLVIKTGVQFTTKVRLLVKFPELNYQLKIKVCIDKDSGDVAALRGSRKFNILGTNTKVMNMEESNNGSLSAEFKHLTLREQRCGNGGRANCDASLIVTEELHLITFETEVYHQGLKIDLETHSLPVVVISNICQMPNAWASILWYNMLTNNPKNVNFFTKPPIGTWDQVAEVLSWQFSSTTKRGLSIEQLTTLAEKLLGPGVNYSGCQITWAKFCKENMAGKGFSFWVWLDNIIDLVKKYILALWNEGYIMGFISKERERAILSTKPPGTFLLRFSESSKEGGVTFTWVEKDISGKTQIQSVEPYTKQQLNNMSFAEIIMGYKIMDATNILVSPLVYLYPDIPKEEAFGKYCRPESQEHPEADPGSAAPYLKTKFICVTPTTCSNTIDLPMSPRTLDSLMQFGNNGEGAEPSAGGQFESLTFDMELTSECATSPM
Procedure, shortened: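 Fluorescence intensity of 6-FAM-labelled reporter fragments, separated by capillary electrophoresis after RT-PCR, gave the signal. Cells were HepG2 transfected with cis-element reporter units and treated 24 h; fitting was bidirectional relative to DMSO.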

[18] = ATG_TA_CIS: Attagene CIS-FACTORIAL HepG2 Assay for human TA Basal Promoter (AID 2282964); conditions: HepG2 Attagene CIS-factorial TA basal promoter reporter; actives raise or lower the signal
Procedure, shortened: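 Background internal-marker endpoint from a 52-component HepG2 cis-reporter panel. Cells treated 24 h; reporter transcripts quantified via RT-PCR and CE fluorescence against DMSO baseline.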

[19] = ATG_TCF_b_cat_CIS: Attagene CIS-FACTORIAL HepG2 Assay for human T-Cell-Factor with beta-catenin (TCF/b-cat) (AID 2282965); conditions: HepG2 TCF/beta-catenin cis-reporter transcription, actives raise or lower the signal
Procedure, shortened: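 Cells of the HepG2 line carry transiently transfected reporter units whose promoters respond to endogenous factors. Twenty-four hours post-dosing, reporter mRNA induction is measured by fluorescent RT-PCR and capillary electrophoresis, with DMSO as baseline.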

[20] = ATG_GRE_CIS: Attagene CIS-FACTORIAL HepG2 Assay for human Glucocorticoid Response Elements (GRE) (AID 2282947); conditions: HepG2 GRE cis-reporter, Attagene multiplex mRNA; actives raise or lower the signal
Procedure, shortened: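 Fluorescence intensity of reporter-specific cDNA fragments, separated by capillary electrophoresis, provides the signal. Constructs carry cis-regulating promoters in transiently transfected HepG2 liver cells; 24 h incubation; fitting is bidirectional against DMSO.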

Measured: AC50

CCCSP(=O)(OCC)Oc1ccc(Br)cc1Cl (centres undefined)
active: [11] 3.04 µM | [16] 1.31 µM
not listed: [20]
inactive: all other assays above

CSC1=N[C@@](C)(c2ccccc2)C(=O)N1Nc1ccccc1
active: [8] 50 µM | [9] 21.7 µM | [11] 7.44 µM | [12] 19.2 µM
inactive: all other assays above

Nc1nc(N)nc(NC2CC2)n1
not listed: [9] | [12] | [19]
inactive: all other assays above

FC(F)C(F)(F)OCC(Cn1cncn1)c1ccc(Cl)cc1Cl (centres undefined)
active: [7] 81.4 µM | [8] 69.3 µM | [10] 78.8 µM | [11] 6.25 µM | [12] 44.5 µM | [13] 50 µM | [16] 13.2 µM
not listed: [5] | [9] | [19]
inactive: all other assays above

CSc1nnc(C(C)(C)C)c(=O)n1N
not listed: [12]
inactive: all other assays above

COP(=O)(OC)C(O)C(Cl)(Cl)Cl (centres undefined)
active: [8] 31.5 µM | [11] 16.1 µM | [12] 41.5 µM
not listed: [5]
inactive: all other assays above

C[Si](Cn1cncn1)(c1ccc(F)cc1)c1ccc(F)cc1
active: [1] 69 µM | [3] 35.4 µM | [5] 50 µM | [7] 85.6 µM | [8] 63.2 µM | [10] 67.8 µM | [11] 3.52 µM | [12] 43.1 µM | [13] 18.7 µM | [16] 13.9 µM | [18] 50 µM
inactive: [2] | [4] | [6] | [14] | [15] | [17]

CCCCSP(=O)(SCCCC)SCCCC
inactive: [1] | [4] | [6] | [7] | [10] | [13]
active: [20] 50 µM | [2] 58.6 µM | [3] 77.9 µM | [8] 23.4 µM | [9] 50 µM | [11] 12.9 µM | [12] 11.7 µM | [14] 76.7 µM | [15] 50 µM | [16] 20.1 µM | [17] 50 µM | [18] 80.2 µM

Cc1cc(C2CC2)nc(Nc2ccccc2)n1
active: [2] 81 µM | [8] 74.7 µM | [9] 50 µM | [10] 50 µM | [11] 13.4 µM | [12] 22 µM | [14] 90 µM | [15] 84.7 µM | [16] 12.6 µM
not listed: [5] | [20]
inactive: all other assays above

— PubChem BioAssay (EPA / NIEHS)
